# Laboratory results from PubChem BioAssay AID1259343 (VanderVen Lab, College of Veterinary Medicine, Cornell …, 2017).
# Out of some 6,200 compounds screened, about 2,900 (47%) were called active. So high a share suggests a set chosen from earlier hits. Some of the results follow. Values without a mark were called inactive. Cut-off read from the data, not from the text of the source: active = inhibition above about 50%; inactive = the rest.
# Experiment: Mycobacterium tuberculosis growth inhibition, primary screen (AID 1259343)
# Details: inhibition: at 10 µM, hits give high values; outcome: 10 uM
row,Compound,inhibition
1,O=c1oc(-c2ccco2)nc2ccc(Br)cc12,41.6%
2,Cc1ccc(C(=O)N=c2sccn2Cc2ccc(C(=O)NC(C)c3ccccc3)cc2)cc1 (stereo not given),-8.44%
3,NC(COCc1ccccc1)c1csc(Nc2ccc(C(F)(F)F)cn2)n1 (stereo not given),66.5% (active)
4,CCN(CC)c1ccc(/C=C2\SC(=S)N(Cc3ccccc3)C2=O)c(O)c1,-15.2%
5,COc1cccc(-c2cc3c(Nc4ccc5c(c4)OCCO5)nccc3n2C)c1,61.1% (active)
6,COc1cccc(NC(=O)N2CCN(CCCOC(c3ccc(Cl)cc3)c3ccc(Cl)cc3)CC2)c1,15.9%
7,Cc1cc(=O)n2[nH]cc(-c3ccc(Cl)cc3)c2n1,-30.9%
8,Cc1cccc(NC(=O)c2n[nH]c([N+](=O)[O-])c2Br)c1C,86.8% (active)
9,COc1ccc(C(N)c2csc(Nc3cc(Oc4ccccc4)ncn3)n2)cc1 (stereo not given),58.8% (active)
10,COc1cccc(-c2cc(CC(=O)NCCC3=CCCCC3)no2)c1,83.2% (active)
11,Cc1ccc(C#N)cc1S(=O)(=O)Nc1nnc(C(C)C)s1,31.9%
12,COc1ccc(C(=O)NC2CC(C)(C)Cc3occc32)cc1 (stereo not given),-1.78%
13,O=C(c1cc(Br)c[nH]1)N1CCC(Nc2ccc(F)cc2)CC1,1.55%
14,Cc1cc(NC(=O)c2ccc(F)c(F)c2)n(-c2nc3c(c(=O)[nH]2)CCC3)n1,-20.9%
15,CC(=NNC(=S)NC1CCCCC1)c1cccs1,-36.2%
16,O=[N+]([O-])c1c(-n2cccn2)nn(-c2ccccc2)c1C(Cl)Cl,101% (active)
17,Cn1c(CCC(=O)Nc2ccc(F)cc2F)nc(=O)c2ccccc21,72.3% (active)
18,CC(=NNc1nc(C)cc(C)n1)c1cc2c(ccc3ccccc32)o1,16.4%
19,O=C(Nc1ccc(C(F)(F)F)[nH]c1=O)c1ccccc1,-22.3%
20,COc1cc(-c2ccc(=O)n(Cc3ccccc3C)n2)cc(OC)c1OC,inactive
21,CC1CCN(S(=O)(=O)N2CCCC(c3cc4ccccc4[nH]3)C2)CC1 (stereo not given),73.2% (active)
22,CCCc1ncc(CN2CCC(C(=O)Nc3cccc(-c4cccc(F)c4)c3)CC2)cn1,inactive

row,Compound,inhibition
1,CC(c1ccco1)N(C)C(=O)NCCc1cc(F)ccc1F (stereo not given),21.2%
2,Oc1ccc2ccccc2c1C=NNC1=NCCC1,27.5%
3,CC(Cn1cccn1)NC(=O)c1ccc(Br)o1 (stereo not given),22.1%
4,O=C1Nc2ccc(Br)cc2C12Nc1ccccc1S2 (stereo not given),5.83%
5,CCCCc1noc(CNc2cc(C(=O)NCC(F)(F)F)ccc2C)n1,46.7%
6,CCc1cc(=O)[nH]c(-n2nc(C)cc2NC(=O)c2cccc(C)c2)n1,101% (active)
7,Brc1cc(CNc2cccnc2N2CCCC2)cs1,21.1%
8,O=C(c1cc(COc2ccc3c(c2)CCCC3)on1)N1CCN(C2CCCC2)C(=O)C1,69.3% (active)
9,COc1ccc(N(C)S(=O)(=O)c2ccc(OC)c(N3CCN(C(=O)C4CCC4)CC3)c2)cc1,-12.6%
10,CC(Nc1cccc(OC(F)(F)F)c1)C(=O)Nc1cccnc1Cl (stereo not given),-51.8%
11,COCC(C)NC(=O)c1cccc(Oc2cccc(C(F)(F)F)c2)c1 (stereo not given),38.2%
12,COc1ccc(-c2cnnc(N3CCC(c4ccccc4Cl)C3)n2)cc1 (stereo not given),inactive
13,O=C(Nc1ccc(Oc2ccccc2)nc1)C1CCN(C(=O)c2cccs2)CC1,77.1% (active)
14,CC1CCCC(C)C1NC(=O)Nc1nncc(-c2ccccc2)n1 (stereo not given),21.4%
15,O=C(Nc1ccc(N2CCN(C(=O)c3ccc(-c4cccc(Cl)c4)s3)CC2)nc1)c1ccco1,38.5%
16,CC1CCc2nc(C(C#N)=Cc3cccs3)sc2C1 (stereo not given),-38.8%
17,O=C(Cc1cccc(F)c1)NCc1ccc(Cl)s1,64.5% (active)
18,CC(C)(C)c1ccc(-c2n[nH]c(=S)o2)cc1,25.8%
19,Cc1ccc2c(Cl)cc(Cl)c(O)c2n1,47.9%
20,O=C(NCCCc1ccccc1)c1cc(=O)c(OCc2ccccc2)co1,99.7% (active)
21,NC(COCc1ccccc1)c1csc(Nc2cc(Oc3ccccc3)ncn2)n1 (stereo not given),76.8% (active)
22,CN(Cc1ccccc1C#N)c1ccc2ccccc2c1,30.3%

row,Compound,inhibition
1,C=CCN=c1scc(-c2ccc(Cl)cc2)n1N=Cc1cccnc1,9.02%
2,Cc1nc2ccc(I)cn2c1C=NNc1ccc(Cl)cc1,17.7%
3,CCOC(=O)c1ccc(NC(=O)c2cc3cc([N+](=O)[O-])ccc3oc2=N)cc1,62.9% (active)
4,CCOC(=O)C1CCN(C2CCN(c3nncc(-c4ccccc4)n3)CC2)CC1,-15.5%
5,CC[N+](CC)=c1ccc2nc3c(cc(N)c4ccccc43)oc-2c1,102% (active)
6,CCc1ccc(NC(=O)COC(=O)c2cc(C(C)=O)n3ccccc23)cc1,65% (active)
7,Cn1nc(C(=O)Nc2ccc(-c3nccs3)cc2)ccc1=O,85.9% (active)
8,CCOc1ccc(-c2ccc(=O)n(Cc3cc(C)ccc3C)n2)cc1,-12.8%
9,Nc1ccc(S(=O)(=O)Nc2ccc([N+](=O)[O-])cc2O)cc1,53.9% (active)
10,Cc1ccc(CN2CCN(N=CC(Br)=Cc3ccccc3)CC2)c(C)c1,98.3% (active)
11,c1ccc(COc2ccc3c(C4CC4)noc3n2)cc1,76.3% (active)
12,CCOC(=O)C(C)Sc1ncnc2c1nnn2Cc1ccc(Cl)cc1 (stereo not given),50.4% (active)
13,c1ccc(CCCCc2nn3c(C4CC4)nnc3s2)cc1,34.8%
14,CCCCCCSc1s[nH]c(=O)c1C#N,inactive
15,Ic1cccc(-c2nnc(-c3ccccc3)o2)c1,103% (active)
16,C=C(C)C1Cc2c(ccc(C(=O)O)c2O)O1 (stereo not given),48.9%
17,COc1cccc(CN2N=NC3C(=O)N(c4ccc(OC)c(Cl)c4)C(=O)C32)c1 (stereo not given),102% (active)
18,CCC(C)(C)NS(=O)(=O)c1ccc(Cl)c(Cl)c1,82.7% (active)
19,Cc1c(NC(=S)NCc2ccccn2)c(=O)n(-c2ccccc2)n1C,92.7% (active)
20,Oc1c(C(c2ccc(Cl)cc2)N2CCCC2)ccc2cccnc12 (stereo not given),92% (active)
21,Cc1cccc(C)c1NC(=O)C[N+](C)(C)C,65.2% (active)
